The panel holds about 83,000 compounds, 20% with a hit somewhere; the sample as a whole holds those more often.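 Single-dose data. Exposure time 48 hours. Values below 10 considered active.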 Unmarked numbers belong to inactive results. The source made the active and inactive calls.

The subject of this test is HT29 colon. Put plainly: NCI-60 one-dose screen, 48 h (100 = growth as untreated, 0 = no growth, -100 = all killed). The settings on record: 10 µM unless noted. How it is done:
Growth inhibition of the HT29 human tumor cell line is measured as a screen for anti-cancer activity. Cells are grown in 96 well plates and exposed to the test compound for 48 hours. Compounds are tested at a single concentration, which is 10^-5 M for most compounds. The reported endpoint is percent growth (GI% or GIPRCNT), where numbers from 0 - 100% represent growth inhibition, and numbers from -100% - 0 represent cell death. For example, a value of 40 represents 60% growth inhibition. A value of 0 means no net growth occurred over the course of the experiment. A value of -40 indicates 40% of cells at the beginning of the experiment died by the end of the experiment. A value of -100 means all cells are dead at the end of the experiment.
NCI-60 Human Tumor Cell Lines Screen was performed using the standard one-dose NCI protocol, which is described in more detail at https://dtp.cancer.gov/discovery_development/nci-60/default.htm.
Compounds with GIPRCNT values below 10 were considered active. Activity score was based on GIPRCNT using the following formula: […]
Score is 0 for GIPRCNT values of 100 or above, 50 for GIPRCNT values of 0, and 100 for GIPRCNT values of -100.
For the compound `S=c1[nH]nc2sc3ccccc3n12`, the growth was 101%.

`O=[N+]([O-])c1ccc(N/N=C\c2ccccc2[N+](=O)[O-])nc1`: the growth is 104%.

On to `COc1cc(/C=C2\COc3ccc(O)c(O)c3C2=O)cc(OC)c1`, for which the growth was 3.57% (active).

As to `CN(C)c1ccc2c(c1)/C(=N/O)c1ccccc1-2`, the growth was 81.4%.

Consider `Cc1cc2cn3c4cccnc4[nH]c(=O)c3c2cc1C`, for which the growth is -76.3% (active).

Regarding `O=C(Nc1ccncc1)C(=O)c1cn(S(=O)(=O)c2cccc(F)c2)c2ccccc12`, the growth was 1.12% (active).

In the case of `O=C1c2ccccc2-c2c1nc1ccccc1[n+]2[O-]`, the growth is 105%.

`COc1cccc(CCC2C(=O)CCCC2=O)c1`: the growth is 111%.

On to `CCN1C(=O)c2ccc3c4c(ccc(c24)C1=O)C(=O)N(CCCNCc1ccccc1OC)C3=O`, for which the growth is -48.8% (active).

Take `Cc1cc(C)n(C(=O)c2nn(-c3ccc(Cl)cc3)cc2O)n1`: the growth is 97.7%.

Regarding `CC[N+](CC)(CCOCCOCC[N+](CC)(CC)Cc1ccc([N+](=O)[O-])cc1)Cc1ccc([N+](=O)[O-])cc1`, the growth was 113%.

For `CC(C)c1ccc(C(=O)Nc2sc3c(CN(C)C)c(O)ccc3c2C(N)=O)cc1`, the growth is 2.74% (active).

Consider `O=C(Nc1ccc(Nc2ccncc2)cc1)c1ccc(Nc2ccnc3ccc([N+](=O)[O-])cc23)cc1[N+](=O)[O-]`, for which the growth is 103%.

For `Cc1cc(C)n2nc(SCC(=O)Nc3sc4c(c3C(N)=O)CCC4)nc2n1`, the growth was 123%.

On to `OC(CCC(O)(c1ccccc1)c1ccccc1)(c1ccccc1)c1ccccc1`, for which the growth was 78.4%.

In the case of `CCCCOc1ccc(C(C)(C)c2ccc(OCCCC)cc2)cc1`, the growth was 102%.

Consider `COc1cc(C2CC(=O)Nc3c2cc(Br)c2ccccc32)cc(Br)c1OC` (stereo not given), for which the growth is 6.78% (active).

Regarding `O=C(Nc1ccccc1Cl)c1cnc2ccc(C3CCNCC3)cn12`, the growth was 18%.

On to `COc1ccc(C(=O)Nc2nc(-c3ccc(Cl)cc3)cs2)cc1`, for which the growth is 114%.

On to `C[n+]1c2ccccc2c(Nc2ccc(N3CCCCC3)cc2)c2[nH]c3ccccc3c21`, for which the growth was -85% (active).

Regarding `CCOC(=O)c1c(C)c(C(=O)OCC)n(C)c1C`, the growth was 88.5%.

Take `COc1ccc(-c2cncn2-c2ccc(-c3nc4cc(OC)c(OC)c(OC)c4s3)cc2)cc1N`: the growth was 43.7%.

Regarding `O=C(Cn1ccnc1)NC(c1ccccc1)c1ccccc1`, the growth is 104%.

`Clc1ccc(CCC(Cn2ccnc2)Sc2c(Cl)cccc2Cl)cc1` (stereo not given): the growth is 26.7%.

Consider `COc1ccc(-c2nc3sccn3c2-c2ccnc(S(C)(=O)=O)n2)cc1`, for which the growth is 89%.

As for `O=[N+]([O-])c1cnc(Sc2ccncn2)c([N+](=O)[O-])c1`, the growth is 76.5%.

Take `O=C(Nc1nc(-c2ccc(Cl)cc2)cs1)c1cc(O)c(O)c(O)c1`: the growth was 71.9%.

In the case of `CC/C(=C\c1ccc(N(C)C)cc1)c1nc2ccccc2c(=O)[nH]1`, the growth was 81.7%.

For the compound `COc1ccc(C2CC(c3ccc(OC)c(OC)c3)=NN2C(=O)c2cc(OC)c(OC)c(OC)c2)cc1` (stereo not given), the growth was -1.1% (active).

In the case of `COC(=O)[C@]12CC[C@@H](C)[C@H](C)[C@@H]1C1=CC[C@@H]3[C@@]4(C)C=C(O)C(=O)[C@@]5(C)COC(=C54)C[C@@]3(C)[C@]1(C)CC2`, the growth was -70.6% (active).

Take `O=C(Nc1nc2ccccc2s1)c1cc(-c2ccc(F)cc2)n2nc(-c3ccccc3)cc2n1`: the growth was 74.5%.

Regarding `O=c1c(O)cccn1CCCNCCCN(CCCn1cccc(O)c1=O)CCCn1cccc(O)c1=O`, the growth is 111%.

On to `CSc1ccc2c(c1)N(CCC1CCCCN1C)c1ccccc1S2` (stereo not given), for which the growth was 21.6%.

Regarding `Fc1ccc(-c2nnc(-c3c(-c4ccc(F)cc4)nc4ncccn34)o2)cc1`, the growth was 93.2%.

With `C[C@]12CC[C@@H]3c4ccc(O)cc4CC[C@H]3[C@@H]1CC[C@@H]2NS(=O)(=O)c1cccc(Br)c1`, the growth was 61.6%.

As to `NC(N)=NC(N)=NCCCc1ccccc1`, the growth is 68.2% [100 µM].

As to `CC(=O)n1c2ccccc2c2ccccc21`, the growth is 105%.

As for `CC12CCC3C(CCC4CC(=O)/C(=C\O)CC43C)C1CCC(=O)O2` (stereo not given), the growth was 108%.

For `CCCc1nn(C)c2c(=O)[nH]c(-c3cc(S(=O)(=O)N4CCN(C)CC4)ccc3OCC)nc12`, the growth is 99.1%.

For the compound `O=C(/C(=N/O)S(=O)(=O)c1ccccc1)c1cccs1`, the growth is 107%.
